# This is a sample that favours compounds with a hit; in the whole collection about 1% have one here.
# MKP-1 inh – human dual specificity phosphatase 1 inhibition. P28562. recombinant MKP-1, OMFP hydrolysis fluorescence. inhibition, %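 (compounds tested at a single concentration somewhere between 10 and 100 µM)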. 65,000 compounds, 0.15% hits;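 active = inhibition above about 50%, limit read from the data; inconclusive = inhibition over screen mean plus 3 SD, below that limit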;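 note: 0% = DMSO max control wells and 100% = wells with enzyme stopped by NaOH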
# Hsp90 block – displaces geldanamycin probe from tumor Hsp90 | 64,000 compounds, 0.35% hits | NCI-N417 lysate Hsp90, Cy3B-geldanamycin FP displacement | AID 429 | inhibition, % at 30 µM;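 active = inhibition above 50%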;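 note: 0% = tracer plus lysate wells and 100% = tracer alone without lysate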
# BAP1 inh – blocks human BAP1 ubiquitin-AMC hydrolysis; Q92560; recombinant BAP1, Ub-AMC hydrolysis fluorescence kinetic; hits give low values; calls only at 20 µM; 72,000 compounds, 0.48% hits;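 active = activity remaining at or below 50% of control, provided the compound also passes the data quality filters; inactive = the rest, including low values that fail the filters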;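 note: 100% = DMSO wells rate and 0% = substrate alone blank rate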
# Cdc25B inh – inhibitors of human Cdc25B phosphatase | P30305 | recombinant Cdc25B, OMFP fluorescence Ex485/Em525 | inhibition, %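 (compounds tested at 10 µM final in the well)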 | 65,000 compounds, 0.1% hits; in the data active = inhibition above about 50%
# BAP1 inh confirm – confirmation of human BAP1 enzyme inhibitors; shares compounds with BAP1 inh; purified BAP1, Ub-ethyl ester hydrolysis, HPLC; hits give low values; % of control activity, % at 20 µM; 310 compounds, 8% hits;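 active = percent of control activity at or below 60%; inconclusive = HPLC trace unusable from injection failure or solvent front hiding peaks; inactive = the rest, plus ubiquitin peak ratio over a set limit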
# Numbers without * were called inactive; i = inactive; ? = inconclusive; / = not tested or not shown; + = active, no number.
SMILES,MKP-1 inh,Hsp90 block,BAP1 inh,Cdc25B inh,BAP1 inh confirm
CSc1ccc(CN2CCN(Cc3cccc([N+](=O)[O-])c3)CC2)cc1,/,/,i,/,/
CCOC(=O)c1c(NC(=O)CSc2nnc(CNc3ccc(F)cc3)o2)sc(C(C)=O)c1C,30.8,-9.2,+,-4.8,68.0
N#Cc1cccc2cnccc12,3.9,2.6,i,6.1,/
CCOC(=O)c1sc(NC(=O)CSc2n[nH]c(-c3ccccc3)n2)c(C#N)c1C,12.5,-4.1,i,6.0,/
CCOC(=O)c1sc(=NC(=O)c2cccc(OC)c2)n(C)c1C,31.4,-1.9,i,-9.5,/
O=c1oc(-c2cc3ccccc3o2)nc2sc3c(c12)CCCC3,5.6,-5.7,+,-2.1,65.9
Cc1ccc(C)c(N2CCN(C(=O)CCCn3c(=S)[nH]c4cc5c(cc4c3=O)OCO5)CC2)c1,16.8,-0.1,+,-12.8,63.3
CCCOC(=O)C1=C(C)NC2=C(C(=O)CCC2)C1c1cccc(OC)c1OC (centres undefined),20.7,0.0,+,-20.5,34.2*
O=C(NCc1ccccc1)c1c[nH]c2ccc(S(=O)(=O)Nc3ccc4c(c3)OCCO4)cc2c1=O,40.3,-1.8,+,32.1,?
CCOc1cccc(C2NC(=O)NC(C)=C2C(=O)OCC(Cl)(Cl)Cl)c1 (centres undefined),/,/,i,/,/
CCOC(=O)N1CCN(c2ncnc3c2cnn3-c2ccc(OC)cc2)CC1,15.2,1.1,i,13.9,99.3
CSc1nnc2c3cc(C)ccc3n(Cc3ccccc3)c2n1,-14.5,-6.3,+,-6.4,77.0
COC(=O)c1ccc(N2C(=O)CC(NCCc3ccc(S(N)(=O)=O)cc3)C2=O)cc1 (centres undefined),/,/,i,/,/
CCSc1ccc(NC(=O)CC2c3ccccc3Oc3ccccc32)cc1,/,/,i,/,/
N#Cc1c(NC(=O)CSc2nnnn2C2CCCCC2)sc2c1CCCC2,-10.9,-1.4,+,-8.1,61.7
CCc1ccccc1NC(=O)CN1C(=O)C2CCCN2c2ncc(Cl)cc21 (centres undefined),4.2,-6.0,i,-5.5,/
Cc1ccc2c(c1)c1c(n2CC(O)Cn2nc(C)c(Br)c2C)C(=O)CCC1 (centres undefined),25.3,-0.5,+,-3.6,90.6
COCC(=O)N(C)C1(c2nnnn2CCOC(=O)Nc2cccc3ccccc23)CCCC1,15.9,-7.2,+,-5.6,134.1
N#Cc1cc(-c2ccccc2)nn1-c1ccccc1,1.6,0.5,+,6.9,89.2
c1ccc(-c2csc3ncn4cnnc4c23)cc1,8.6,-3.1,i,-1.5,/
CSc1ccc(C2Nc3ccccc3NC3=C2C(=O)CC(c2ccc(Cl)cc2)C3)cc1 (centres undefined),/,/,i,/,/
O=C(Nc1nc(-c2cccs2)cs1)c1cccc(S(=O)(=O)N2CCCCCC2)c1,6.1,-19.7,/,-9.9,/
CCOC(=O)c1sc(=NC(=O)c2ccc(OC)c(OC)c2)n(C)c1C,19.1,-1.4,+,-3.8,?
CC(C)(C)c1ccc(C(=O)Oc2ccc(Cl)cc2)cc1,/,/,i,/,/
CCOC(=O)c1c(-c2ccccc2)csc1NC(=O)CSc1nc2ccccc2o1,/,/,i,/,/
SMILES,MKP-1 inh,Hsp90 block,BAP1 inh,Cdc25B inh,BAP1 inh confirm
O=C(NCCCN1CCCC1)Nc1cccc2ccccc12,5.1,-5.1,i,-8.9,/
CCOC(=O)c1c(NC(=O)CCC(=O)O)sc2c1CCC2,/,/,i,/,/
COc1ccc(S(=O)(=O)Nc2ccccc2C(=O)NCc2ccco2)cc1,2.6,0.6,+,-2.3,102.5
Cc1cc(C(=O)NCc2cc(C(=O)O)oc2C)c(C)o1,21.0,-3.1,+,-1.9,111.1
OCCCc1nc2n(n1)C(c1ccccc1)C=C(c1ccccc1)N2 (centres undefined),6.5,92.0*,i,2.0,/
COC(=O)c1ccccc1NC(=O)c1sc(N)nc1C,-11.5,1.8,i,0.6,/
Cc1nc2n(n1)C(c1ccccc1)C1=C(CC(c3ccco3)CC1=O)N2 (centres undefined),-21.7,8.8,+,-4.6,115.8
COc1ccc2nc(NC(=O)Cc3ccc(Cl)cc3)sc2c1,/,/,i,/,/
Cc1cc2nn(-c3ccccc3)nc2cc1NC(=O)c1ccc(Br)o1,/,/,i,/,/
COc1nc2c(C)cccc2cc1-c1noc(-c2ccco2)n1,10.7,-8.3,+,-4.8,157.2
CC(=O)N1CCN(c2ccccc2NC(=O)COc2cc(C)ccc2C(C)C)CC1,4.4,2.2,+,-24.3,?
CCOC(=O)c1c(NC(=O)CSc2nc(C)cc(C)c2C#N)sc(C(C)=O)c1C,19.0,-3.2,+,-21.0,80.2
N#Cc1cn(-c2ccccc2)nc1-c1ccccc1,7.4,1.9,i,1.9,/
O=C(CN(Cc1ccccc1)S(=O)(=O)c1ccc2c(c1)OCCO2)Nc1ccc2c(c1)OCCO2,13.2,-0.8,+,-4.9,143.7
O=C(CSc1nnnn1C1CCCCC1)Nc1nc2c(s1)CCCC2,-21.6,-1.2,i,-2.8,/
COC(=O)c1ccccc1NC(=O)c1sc(=S)n(C)c1N,-8.3,-5.2,+,5.4,50.6*
CCCC1C2CN(C(C)C)CC=C2C(C#N)=C(N)C1(C#N)C#N (centres undefined),2.8,6.7,+,-11.8,94.4
Cc1cccc(OC(=O)CC2CS(=O)(=O)CC2CC(=O)Oc2cccc(C)c2)c1 (centres undefined),/,/,i,/,/
Cc1ccc(Cn2ncc3c(N4CCN(c5ccccc5C)CC4)ncnc32)cc1,17.9,-3.3,+,-14.3,95.0
CCSc1nnc2c(n1)OC(c1cccc([N+](=O)[O-])c1)Nc1ccccc1-2 (centres undefined),/,/,i,/,/
C=CCn1c(=O)c(C(=O)Nc2ccc(O)cc2)c(O)c2ccccc21,/,/,i,/,/
C=CCN1C(=O)C(C(c2cccc([N+](=O)[O-])c2)C2C(=O)NC(=S)N(CC=C)C2=O)C(=O)NC1=S (centres undefined),/,/,i,/,/
CCC(C(=O)Nc1cccc([N+](=O)[O-])c1)(C(F)(F)F)C(F)(F)F,/,/,i,/,/
Clc1ccc(OCc2nn3c(-c4ccco4)nnc3s2)c(Cl)c1,-11.7,-1.9,+,-8.7,105.7
O=C(Nc1nc2ccc(Cl)cc2s1)c1ccc(Br)o1,4.4,-5.7,+,-13.4,80.8
SMILES,MKP-1 inh,Hsp90 block,BAP1 inh,Cdc25B inh,BAP1 inh confirm
CCOC(=O)N1CCN(S(=O)(=O)c2ccc(C(=O)Nc3sc4c(c3C#N)CCC4)cc2)CC1,29.4,0.8,+,-5.0,97.1
Cc1ccc(-c2cc(C(F)(F)F)n3ncc(C(=O)NCc4ccco4)c3n2)cc1,14.9,-1.7,+,-2.5,?
O=C(O)c1oc2ccc(Br)cc2c1-n1cccc1,4.0,-4.2,+,6.4,88.1
COc1ccc2nc(NC(=O)c3ccccc3F)sc2c1,/,/,i,/,/
O=C(Nc1nc(-c2cccs2)cs1)c1ccc(S(=O)(=O)N2CCCCC2)cc1,0.0,-4.5,+,-4.3,89.1
COc1ccccc1NS(=O)(=O)c1ccc(C(=O)OCC(=O)NCc2ccco2)cc1,27.2,-2.4,i,8.0,/

# High-throughput results deposited in PubChem by several laboratories.
